Laboratory results as given in PubChem BioAssay (EPA / NIEHS).
Active and inactive are the calls of the source. How the source made its calls: active means hit-call score of the fitted dose curve at least 0.9, where 1 is the maximum; inactive means score below 0.9.

How the values were obtained:
[1] = molecular target: Paired box protein Pax-6 (Homo sapiens) (UniProt P26367); assay: ATG_Pax6_CIS: Attagene CIS-FACTORIAL HepG2 Assay for human Paired Box 6 (PAX6) (AID 2282956); settings: HepG2 CIS-FACTORIAL PAX6 reporter transcription, RNA readout; actives raise or lower the signal
Paired box protein Pax-6 (Homo sapiens), sequence (P26367 whole entry, looked up): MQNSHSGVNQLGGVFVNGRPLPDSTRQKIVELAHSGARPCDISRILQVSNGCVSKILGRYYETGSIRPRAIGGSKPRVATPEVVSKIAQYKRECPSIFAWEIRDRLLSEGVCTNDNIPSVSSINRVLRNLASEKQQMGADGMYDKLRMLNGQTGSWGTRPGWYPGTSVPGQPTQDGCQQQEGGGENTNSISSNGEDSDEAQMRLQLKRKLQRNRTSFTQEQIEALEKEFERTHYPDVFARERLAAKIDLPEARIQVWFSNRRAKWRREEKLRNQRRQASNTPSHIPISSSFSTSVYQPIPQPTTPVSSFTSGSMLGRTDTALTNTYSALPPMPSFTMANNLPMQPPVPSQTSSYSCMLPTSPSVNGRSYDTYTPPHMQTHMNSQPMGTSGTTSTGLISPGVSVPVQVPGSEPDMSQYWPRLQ
Summary of the method: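 Fluorescent RT-PCR products separated by capillary electrophoresis report PAX6-linked promoter mRNA in HepG2 cells 24 h post-dose. Curves fitted bidirectionally, DMSO as negative control.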

[2] = ATG_PXRE_CIS: Attagene CIS-FACTORIAL HepG2 Assay for human Pregnane X Receptor Element (PXRE) (AID 2282957); settings: HepG2 Attagene CIS-FACTORIAL PXRE reporter, mRNA; actives raise or lower the signal
Summary of the method: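 Endogenous transcription factor activity in HepG2 was gauged through induction of reporter mRNA driven by a cis-regulating promoter element, sampled 24 h post-treatment. Activity was fitted in both directions against DMSO negative control.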

[3] = ATG_PPRE_CIS: Attagene CIS-FACTORIAL HepG2 Assay for human Peroxisome Proliferator-activated Response Element (PPRE) (AID 2282958); settings: HepG2 PPRE cis-element reporter, Attagene transcription factor profiling; actives raise or lower the signal
Summary of the method: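 Multiplexed reporter transcription units under cis-regulatory promoters were transfected into HepG2 cells to capture endogenous factor activity. A 24 h incubation preceded RNA isolation and fluorescent RT-PCR fragment analysis.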

[4] = ATG_RORE_CIS: Attagene CIS-FACTORIAL HepG2 Assay for human RAR-related Orphan Receptor Element (RORE) (AID 2282959); settings: HepG2 Attagene cis-factorial RORE reporter, mRNA; actives raise or lower the signal
Summary of the method: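 Fluorescence intensity of reporter-specific cDNA fragments, separated by capillary electrophoresis, gives the signal. Source: HepG2 liver cells transiently transfected with cis-element reporters and exposed 24 h; DMSO-normalized bidirectional fit.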

[5] = ATG_Sox_CIS: Attagene CIS-FACTORIAL HepG2 Assay for human SRY-box transcription factor (SOX) (AID 2282960); settings: HepG2 Attagene cis-factorial SOX reporter, mRNA; actives raise or lower the signal
Summary of the method: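 After 24 h of chemical treatment, transfected HepG2 reporter cells are lysed for total RNA. Transcript levels come from RT-PCR with labelled primer extension and capillary electrophoresis, analysed bidirectionally versus DMSO.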

[6] = molecular target: Transcription factor Sp1 (Homo sapiens) (UniProt P08047); assay: ATG_Sp1_CIS: Attagene CIS-FACTORIAL HepG2 Assay for human Specificity Protein 1 (Sp1) (AID 2282961); settings: HepG2 Sp1 cis-reporter transcription, actives raise or lower the signal
Transcription factor Sp1 (Homo sapiens), sequence (P08047 whole entry, looked up): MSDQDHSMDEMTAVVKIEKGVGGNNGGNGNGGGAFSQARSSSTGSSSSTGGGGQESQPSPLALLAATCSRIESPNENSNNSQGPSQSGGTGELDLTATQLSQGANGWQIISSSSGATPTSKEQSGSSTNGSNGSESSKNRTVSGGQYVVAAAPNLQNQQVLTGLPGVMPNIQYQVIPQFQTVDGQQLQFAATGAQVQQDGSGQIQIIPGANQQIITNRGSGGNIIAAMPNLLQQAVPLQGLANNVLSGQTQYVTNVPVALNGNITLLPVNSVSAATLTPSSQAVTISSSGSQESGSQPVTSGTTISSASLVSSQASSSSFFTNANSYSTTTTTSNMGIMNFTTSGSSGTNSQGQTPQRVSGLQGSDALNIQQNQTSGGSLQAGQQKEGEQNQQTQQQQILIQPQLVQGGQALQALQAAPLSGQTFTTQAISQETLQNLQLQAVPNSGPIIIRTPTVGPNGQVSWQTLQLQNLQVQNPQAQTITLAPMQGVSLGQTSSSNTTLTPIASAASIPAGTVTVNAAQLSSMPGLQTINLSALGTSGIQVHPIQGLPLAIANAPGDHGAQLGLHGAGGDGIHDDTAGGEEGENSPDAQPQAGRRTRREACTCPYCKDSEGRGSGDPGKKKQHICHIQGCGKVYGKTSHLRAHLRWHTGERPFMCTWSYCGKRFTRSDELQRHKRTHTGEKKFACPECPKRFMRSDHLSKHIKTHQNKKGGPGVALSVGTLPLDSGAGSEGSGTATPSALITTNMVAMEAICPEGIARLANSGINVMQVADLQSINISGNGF
Summary of the method: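 Sp1-driven reporter mRNA, read as capillary electrophoresis fluorescence after RT-PCR, in transiently transfected HepG2 cells dosed for 24 h; signal change in either direction relative to DMSO.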

[7] = ATG_SREBP_CIS: Attagene CIS-FACTORIAL HepG2 Assay for human Sterol Regulatory Element Binding (SREBP) (AID 2282962); settings: HepG2 Attagene cis-factorial SREBP reporter, mRNA; actives raise or lower the signal
Summary of the method: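 Endogenous factor activity is measured in HepG2 through multiplexed reporter units under cis-element control. Following a 24 h incubation, reporter transcripts are reverse-transcribed, PCR-amplified and sized by capillary electrophoresis; activity is fitted in both directions relative to DMSO.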

[8] = molecular target: Signal transducer and activator of transcription 3 (Homo sapiens) (UniProt P40763); assay: ATG_STAT3_CIS: Attagene CIS-FACTORIAL HepG2 Assay for human Signal Transducer and Activator of Transcription 3 (STAT3) (AID 2282963); settings: HepG2, Attagene cis-factorial STAT3 reporter transcription; actives raise or lower the signal
Signal transducer and activator of transcription 3 (Homo sapiens), sequence (P40763 whole entry, looked up): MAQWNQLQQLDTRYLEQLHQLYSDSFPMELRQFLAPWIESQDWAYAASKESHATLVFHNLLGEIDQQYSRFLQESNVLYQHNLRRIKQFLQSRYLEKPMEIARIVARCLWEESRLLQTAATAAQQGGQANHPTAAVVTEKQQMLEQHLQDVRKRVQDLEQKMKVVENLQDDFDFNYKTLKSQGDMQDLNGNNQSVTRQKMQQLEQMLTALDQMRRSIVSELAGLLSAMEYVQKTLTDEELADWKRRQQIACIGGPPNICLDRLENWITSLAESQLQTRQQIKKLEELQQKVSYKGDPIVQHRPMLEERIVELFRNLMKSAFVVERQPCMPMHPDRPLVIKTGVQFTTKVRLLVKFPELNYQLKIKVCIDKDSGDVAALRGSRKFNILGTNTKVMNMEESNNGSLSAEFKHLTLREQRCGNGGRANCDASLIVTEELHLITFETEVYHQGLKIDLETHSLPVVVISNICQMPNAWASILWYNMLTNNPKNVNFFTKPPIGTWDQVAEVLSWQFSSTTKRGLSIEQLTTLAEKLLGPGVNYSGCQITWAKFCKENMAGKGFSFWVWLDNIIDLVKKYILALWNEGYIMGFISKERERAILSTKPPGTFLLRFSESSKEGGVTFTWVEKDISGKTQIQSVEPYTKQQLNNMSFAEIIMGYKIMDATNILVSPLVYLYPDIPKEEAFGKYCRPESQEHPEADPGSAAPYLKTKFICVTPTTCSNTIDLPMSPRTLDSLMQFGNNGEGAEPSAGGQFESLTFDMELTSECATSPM
Summary of the method: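 HepG2, MRTU-transfected, 24 h dosing. RNA → RT → PCR → FAM label → HpaI → CE. Bidirectional fit vs DMSO.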

[9] = ATG_TA_CIS: Attagene CIS-FACTORIAL HepG2 Assay for human TA Basal Promoter (AID 2282964); settings: HepG2 Attagene CIS-factorial TA basal promoter reporter; actives raise or lower the signal
Summary of the method: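 Background-control readout: TA basal promoter reporter mRNA, fitted in both directions relative to DMSO. Measured by RT-PCR and capillary electrophoresis 24 hours after treating HepG2 human liver cells transiently carrying multiplexed cis-regulated reporter constructs.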

[10] = ATG_TCF_b_cat_CIS: Attagene CIS-FACTORIAL HepG2 Assay for human T-Cell-Factor with beta-catenin (TCF/b-cat) (AID 2282965); settings: HepG2 TCF/beta-catenin cis-reporter transcription, actives raise or lower the signal
Summary of the method: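 In this cis-format system, transfected HepG2 cells report endogenous transcription factor activity. Readout after 24 h exposure is reporter transcript abundance from RT-PCR and capillary electrophoresis, analysed for gain or loss of signal versus DMSO.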

SMILES	outcome [1]	AC50 [2]	outcome [3]	outcome [4]	outcome [5]	outcome [6]	outcome [7]	outcome [8]	outcome [9]	outcome [10]	outcome [2]	AC50 [1]	AC50 [4]	AC50 [7]	AC50 [10]	AC50 [3]	AC50 [9]	AC50 [5]	AC50 [6]
CCCCOCCOCCSC#N	inactive	1.92 µM (active)	inactive	inactive	inactive	inactive	inactive	inactive	inactive	inactive									
C=C(C)C(=O)NCCCN(C)C	inactive		inactive	inactive	inactive	inactive	inactive	inactive	inactive	inactive	inactive								
CCCCNC(=O)NS(=O)(=O)c1ccc(N)cc1	inactive		inactive	inactive	inactive	inactive	inactive	inactive	inactive	inactive	inactive								
CC(CC(C)(C)C)CC(C)(C)CC(C)(C)C (configuration not stated)	inactive		inactive	inactive	inactive	inactive	inactive	inactive	inactive	inactive	inactive								
O=C[C@@H](O)[C@H](O)[C@H](O)CO	inactive		inactive	inactive	inactive	inactive	inactive	inactive	inactive	inactive	inactive								
O=C1C(c2[nH]c3ccc(S(=O)(=O)O)cc3c2O)=Nc2ccc(S(=O)(=O)O)cc21	inactive		inactive	inactive	inactive	inactive	inactive	inactive	inactive	inactive	inactive								
O=C1OC2(c3cc(Br)c(O)c(Br)c3Oc3c2cc(Br)c(O)c3Br)c2c(Cl)c(Cl)c(Cl)c(Cl)c21		5.13 µM (active)	inactive		inactive	inactive		inactive	inactive			62.2 µM (active)	50.2 µM (active)	17 µM (active)	87.5 µM (active)				
O=C(O)Cc1cccc2ccccc12	inactive			inactive	inactive	inactive	inactive	inactive	inactive	inactive	inactive					100 µM (active)			
CCCCC(CC)COCCC#N (configuration not stated)	inactive	27.9 µM (active)	inactive	inactive	inactive	inactive	inactive	inactive	inactive	inactive									
CC(=O)O[C@]1(C(C)=O)CC[C@H]2[C@@H]3C[C@H](C)C4=CC(=O)CC[C@]4(C)[C@H]3CC[C@@]21C	inactive	2.76 µM (active)	inactive		inactive	inactive	inactive	inactive		inactive			11.2 µM (active)				42.4 µM (active)		
Cc1ccc(C=O)cc1	inactive		inactive	inactive	inactive	inactive	inactive	inactive	inactive	inactive	inactive								
COc1cc(C)cc(O)c1	inactive	20.5 µM (active)	inactive	inactive	inactive	inactive	inactive	inactive	inactive	inactive									
CC(=O)C(=O)O	inactive		inactive	inactive	inactive	inactive	inactive	inactive	inactive	inactive	inactive								
Nc1cc([N+](=O)[O-])ccc1O	inactive		inactive	inactive	inactive	inactive	inactive	inactive	inactive	inactive	inactive								
CCCC1CCC(=O)O1 (configuration not stated)	inactive		inactive	inactive	inactive	inactive	inactive	inactive	inactive	inactive	inactive								
CC1(C)C(=O)N(Br)C(=O)N1Cl	inactive	67.5 µM (active)	inactive	inactive	inactive	inactive	inactive	inactive	inactive	inactive									
CC(C=O)Cc1ccc(C(C)C)cc1 (configuration not stated)	inactive	24 µM (active)	inactive	inactive	inactive	inactive	inactive	inactive	inactive	inactive									
CC(C)=CCC/C(C)=C/COC=O	inactive		inactive	inactive	inactive	inactive	inactive	inactive	inactive	inactive	inactive								
CCC(C(=O)NC(N)=O)c1ccccc1 (configuration not stated)	inactive		inactive	inactive	inactive	inactive	inactive	inactive	inactive	inactive	inactive								
O=C1CCCCCCCCCCOCCCCO1	inactive	26.6 µM (active)	inactive	inactive	inactive	inactive	inactive	inactive	inactive	inactive									
CSc1nc(NC2CC2)nc(NC(C)(C)C)n1	inactive	0.911 µM (active)		inactive	inactive	inactive	inactive	inactive	inactive						51.7 µM (active)	100 µM (active)			
C[Si](O[Si](C)(C)C)O[Si](C)(C)C	inactive	13.4 µM (active)	inactive	inactive	inactive	inactive	inactive	inactive	inactive	inactive									
O=C(O)c1ccc(C(=O)O)cc1	inactive		inactive	inactive	inactive	inactive	inactive	inactive	inactive	inactive	inactive								
COC(C(=O)O)c1ccccc1 (configuration not stated)	inactive		inactive	inactive	inactive	inactive	inactive	inactive	inactive	inactive	inactive								
CC(C)=CCO	inactive	47.2 µM (active)	inactive	inactive	inactive	inactive	inactive	inactive	inactive	inactive									

SMILES	outcome [1]	AC50 [2]	outcome [3]	outcome [4]	outcome [5]	outcome [6]	outcome [7]	outcome [8]	outcome [9]	outcome [10]	outcome [2]	AC50 [1]	AC50 [4]	AC50 [7]	AC50 [10]	AC50 [3]	AC50 [9]	AC50 [5]	AC50 [6]
O=C(Cl)c1cccc(C(=O)Cl)c1	inactive	27.5 µM (active)	inactive	inactive	inactive	inactive	inactive	inactive	inactive	inactive									
CCOC(=S)SSC(=S)OCC	inactive		inactive	inactive	inactive	inactive	inactive	inactive	inactive	inactive	inactive								
OCCOc1cccc(OCCO)c1	inactive		inactive	inactive	inactive	inactive	inactive	inactive	inactive	inactive	inactive								
CCCCCCCCCCCCCCCC(=O)OC[C@H](O)[C@H]1OC(=O)C(O)=C1O	inactive	38.2 µM (active)	inactive	inactive		inactive		inactive	inactive					100 µM (active)	168 µM (active)			150 µM (active)	
O=C1CCCCCCCCCCCCCCO1	inactive		inactive	inactive	inactive	inactive	inactive	inactive	inactive	inactive	inactive								
Clc1ccc2c(c1)C(N1CCNCC1)=Nc1ccccc1O2			inactive	inactive	inactive	inactive	inactive	inactive	inactive	inactive	inactive	41.1 µM (active)							
N#Cc1nc(Cl)c(Cl)c(Cl)c1Cl		5.5 µM (active)	inactive	inactive		inactive		inactive	inactive			5.32 µM (active)		5.74 µM (active)	3.82 µM (active)			5.26 µM (active)	
CC1=CCC(O)(C(C)C)CC1 (configuration not stated)	inactive	39.1 µM (active)	inactive	inactive	inactive	inactive	inactive	inactive	inactive	inactive									
COc1cc2ncnc(Nc3cccc(Cl)c3)c2cc1OC			inactive	inactive	inactive	inactive	inactive	inactive			inactive	25 µM (active)			6.77 µM (active)		9.84 µM (active)		
Cc1cccc(C)c1C	inactive		inactive	inactive	inactive	inactive	inactive	inactive	inactive	inactive	inactive								
Cc1ccc(C(=O)O)o1	inactive		inactive	inactive	inactive	inactive	inactive	inactive	inactive	inactive	inactive								
CCCC(=O)c1cc(O)c(O)cc1O	inactive		inactive	inactive	inactive	inactive	inactive	inactive	inactive	inactive	inactive								
CCCCCOC(=O)CCC	inactive		inactive	inactive	inactive	inactive	inactive	inactive	inactive	inactive	inactive								
BrC1CCC(Br)C(Br)CCC(Br)C(Br)CCC1Br (configuration not stated)		0.95 µM (active)	inactive	inactive	inactive			inactive	inactive	inactive		20.5 µM (active)		53.7 µM (active)					
Cc1ccc(O)c(C(C)(C)C)c1		25.1 µM (active)	inactive		inactive			inactive	inactive	inactive		138 µM (active)	162 µM (active)	100 µM (active)					
CC1CCC(C(C)CS)CC1S (configuration not stated)	inactive	2.54 µM (active)	inactive	inactive			inactive	inactive	inactive						49.4 µM (active)				52.1 µM (active)
Cc1ccc(C=O)s1	inactive	35.7 µM (active)	inactive		inactive	inactive	inactive	inactive	inactive	inactive									
C=C(C)[C@@H]1CCC2=CC(=O)C[C@@H](C)[C@]2(C)C1	inactive	2.33 µM (active)	inactive		inactive	inactive	inactive	inactive	inactive	inactive									
c1ccc2sc(SN(C3CCCCC3)C3CCCCC3)nc2c1	inactive	0.698 µM (active)	inactive	inactive	inactive	inactive	inactive	inactive	inactive	inactive									
COc1nc(C)nc(N)n1	inactive		inactive	inactive		inactive	inactive	inactive	inactive	inactive	inactive								
O=P(c1ccccc1)(c1ccccc1)c1ccccc1	inactive	5.59 µM (active)	inactive	inactive		inactive	inactive	inactive	inactive	inactive									
CCCCCCCCCC=O	inactive			inactive	inactive		inactive	inactive	inactive	inactive	inactive					46.1 µM (active)			
Nc1cc(N)cc(C(=O)O)c1	inactive		inactive	inactive	inactive	inactive	inactive	inactive	inactive	inactive	inactive								
NCCCCCCN	inactive		inactive	inactive	inactive	inactive	inactive	inactive	inactive	inactive	inactive								
